# Experimental data reported in PubChem BioAssay (NCATS).
# Values joined by “and” are separate entries in the source; they are usually repeats but may differ in a detail not shown here. Equal values may be shown once. Records with an inconclusive call do not appear. A structure can be active in one record and inactive in another. Active and inactive are the calls of the source. The call rests on the fitted dose curve; in most records, active means well fitted curve in the direction sought with a large enough effect; inconclusive means small, poorly fitted or top-dose-only effect, or another doubt; inactive means no such curve, though single readings can be large; an effect the other way counts as inactive or inconclusive.
# Assay: Cell Viability - N2a (AID 540);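 further: plate controls were DMSO alone for no effect and tamoxifen control for full effect; nearly all actives have a fitted effect of over 45% in size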
# Conditions: N2a mouse neuroblastoma cell viability; activity change, negative = cytotoxicity: at 92.2 µM (top of the series)
# Summary of the method: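 CellTiter-Glo ATP luminescence, read 20 min after reagent at room temperature, reported viability following 40 h compound treatment at 37 °C. N2a mouse neuroblastoma cells seeded 1500/well; Hill equation gave AC50.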
row,Structure (SMILES),"activity change, negative = cytotoxicity"
1,COc1ccc2nc(N)sc2c1,-0.684% (inactive)
2,CCC(O)OC(O)CC (centres undefined),5.7% (inactive) and 11.3% (inactive)
3,Cc1cccc([N+](=O)[O-])c1C,-2.02% (inactive)
4,CCCCCCCCO,-10.6% (inactive)
5,CCO,-0.0856% (inactive)
6,C=CC(=O)OCCOCCOCCOCCOC(=O)C=C,-110% (active) and -111% (active)
7,Clc1cc(Cl)c(Cl)c(Cl)c1Cl,-10.3% (inactive)
8,CCCCC(CC)CN (centres undefined),-20.4% (inactive) and 2.62% (inactive)
9,O=NO,-19.4% (inactive) and -4.96% (inactive)
10,c1ccc2c(c1)[nH]c1ccccc12,-16.4% (inactive)

# Assay: Cell Viability - NIH 3T3 (AID 541);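 further: cells exposed to compound for 40 hours; nearly all actives have a fitted effect of over 25% in size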; further: potency means the concentration at half of the fitted maximal effect;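 on activity change, negative = cytotoxicity: plate controls were DMSO alone for no effect and tamoxifen positive control for full effect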
# Conditions: NIH 3T3 cell viability, qHTS; activity change, negative = cytotoxicity: at 92.2 µM (top of the series)
# Summary of the method: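 Intracellular ATP (CellTiter-Glo luminescence, 20 min at room temperature) measured after 40 hr compound exposure at 37 °C of 1000 NIH 3T3 mouse fibroblasts/well in complete medium; AC50 derived by Hill-equation modelling of qHTS concentration-response curves.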
Structure (SMILES),"activity change, negative = cytotoxicity",Potency
CCCN(CCC)C(=O)SCC,0.313% (inactive),–
COc1ccc2nc(N)sc2c1,-10.3% (inactive),–
c1ccc2c(c1)c1cccc3ccc4cccc2c4c31,7.67% (inactive),–
Cc1cccc([N+](=O)[O-])c1C,9.31% (inactive),–
CCCCCCCCO,-23.5% (inactive),–
O=[N+]([O-])c1cccc(Cl)c1Cl,-11.6% (inactive),–
Clc1cc(Cl)c(Cl)c(Cl)c1Cl,-25.3% (inactive),–
CCCCC(CC)CN (centres undefined),–,12.6 µM (active) and inactive
O=NO,–,inactive
OCCNCCO,3.33% (inactive),–
Nc1ccc(Cl)cc1Cl,-0.532% (inactive),–

# Assay: Cell Viability - HUV-EC-C (AID 542);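 further: cells exposed to compound for 40 hours; on the % scale 0 is the no-effect control and ±100 the full control effect; nearly all actives have a fitted effect of over 35% in size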
# Conditions: HUV-EC-C endothelial cell viability, qHTS; series mostly up to 92.2 µM; activity change, negative = cytotoxicity: at the top concentration
# Summary of the method: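 CellTiter-Glo luminescence measured ATP loss in HUV-EC-C cells (1000/well) after 40 hr compound exposure at 37 °C, in complete culture medium. Concentration-response data were Hill-fitted to give AC50.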
Structure (SMILES),"activity change, negative = cytotoxicity",outcome
CCCN(CCC)C(=O)SCC,2.26% (inactive),–
COc1ccc2nc(N)sc2c1,11.7% (inactive),–
ClCCCl,10.7% (inactive),–
CCC(O)OC(O)CC (centres undefined),–,inactive
C=Cc1ccccc1Cl,-5.12% (inactive),–
c1ccc2c(c1)c1cccc3ccc4cccc2c4c31,4.43% (inactive),–
Cc1cccc([N+](=O)[O-])c1C,6.22% (inactive),–
CCCCCCCCO,4.6% (inactive),–
CC(C)=CCCC(C)CCO (centres undefined),4.71% (inactive),–
O=[N+]([O-])c1cccc(Cl)c1Cl,-2.16% (inactive),–
CCO[Si](CCCN)(OCC)OCC,1.51% (inactive),–
Clc1cc(Cl)c(Cl)cc1Cl,9.59% (inactive),–
CCO,14.6% (inactive),–
Clc1cc(Cl)c(Cl)c(Cl)c1Cl,-1.07% (inactive),–
CCCCC(CC)CN (centres undefined),–,inactive
O=NO,–,inactive
c1ccc2c(c1)[nH]c1ccccc12,-11.1% (inactive),–
OCCNCCO,1.78% (inactive),–
Nc1ccc(Cl)cc1Cl,14.8% (inactive),–
CCC(C)c1ccccc1O (centres undefined),–,inactive
CC1=CC(C)(C)Nc2ccccc21,–,inactive
CN(C)C=O,–,inactive
Cc1ccc(N)c([N+](=O)[O-])c1,12.8% (inactive),–
CCCCOCCO,–,inactive
CC(=O)OC/C=C(\C)CCC=C(C)C,3.62% (inactive),–

# Assay: Cell Viability - H-4-II-E (AID 543);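 further: cells exposed to compound for 40 hours; nearly all actives have a fitted effect of over 35% in size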; further: potency means the concentration at half of the fitted maximal effect; on activity change, negative = cytotoxic: on the % scale 0 is the no-effect control and ±100 the full control effect
# Conditions: H-4-II-E rat hepatoma viability; series mostly up to 92.2 µM; activity change, negative = cytotoxic: at the top concentration
# Summary of the method: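 CellTiter-Glo luminescence (intracellular ATP) measured after 40 h compound exposure at 37 °C in H-4-II-E rat hepatoma cells seeded at 1500/well. Values are AC50s fitted with the standard Hill equation.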
Structure (SMILES),"activity change, negative = cytotoxic",Potency
CCCN(CCC)C(=O)SCC,0.334% (inactive),–
COc1ccc2nc(N)sc2c1,-7.32% (inactive),–
ClCCCl,-1.2% (inactive),–
CCC(O)OC(O)CC (centres undefined),–,inactive
C=Cc1ccccc1Cl,6.51% (inactive),–
c1ccc2c(c1)c1cccc3ccc4cccc2c4c31,2.55% (inactive),–
Cc1cccc([N+](=O)[O-])c1C,-3.47% (inactive),–
CCCCCCCCO,9.84% (inactive),–
CC(C)=CCCC(C)CCO (centres undefined),-3.91% (inactive),–
O=[N+]([O-])c1cccc(Cl)c1Cl,3.86% (inactive),–
CCO[Si](CCCN)(OCC)OCC,-5.07% (inactive),–
Clc1cc(Cl)c(Cl)cc1Cl,0.434% (inactive),–
CCO,1.04% (inactive),–
C=CC(=O)OCCOCCOCCOCCOC(=O)C=C,–,20 µM (active)
Clc1cc(Cl)c(Cl)c(Cl)c1Cl,-13.6% (inactive),–
CCCCC(CC)CN (centres undefined),–,inactive
O=NO,–,inactive
c1ccc2c(c1)[nH]c1ccccc12,-19.8% (inactive),–
OCCNCCO,13.9% (inactive),–
Nc1ccc(Cl)cc1Cl,-7.41% (inactive),–
CCC(C)c1ccccc1O (centres undefined),–,inactive
CC1=CC(C)(C)Nc2ccccc21,–,inactive
CN(C)C=O,–,inactive
Cc1ccc(N)c([N+](=O)[O-])c1,-3.83% (inactive),–
CCCCOCCO,–,inactive
CC(=O)OC/C=C(\C)CCC=C(C)C,1.88% (inactive),–

# Assay: Cell Viability - SH-SY5Y (AID 544);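 further: cells exposed to compound for 40 hours; nearly all actives have a fitted effect of over 55% in size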; further: potency means the concentration at half of the fitted maximal effect;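 on viability change, negative = cytotoxic: 0% = DMSO alone and -100% = 100 µM tamoxifen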
# Conditions: SH-SY5Y neuroblastoma cell viability; series mostly up to 92.2 µM; viability change, negative = cytotoxic: at the top concentration
# Summary of the method: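 Cytotoxicity measured via ATP-dependent luciferase luminescence (CellTiter-Glo) following 40 h, 37 °C exposure of 1500 SH-SY5Y cells per well. Concentration-response data were fitted with the standard Hill equation to give AC50.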
Structure (SMILES),"viability change, negative = cytotoxic",Potency
CCCN(CCC)C(=O)SCC,0.419% (inactive),–
COc1ccc2nc(N)sc2c1,-6.01% (inactive),–
ClCCCl,-1.95% (inactive),–
CCC(O)OC(O)CC (centres undefined),–,inactive
C=Cc1ccccc1Cl,-2.62% (inactive),–
c1ccc2c(c1)c1cccc3ccc4cccc2c4c31,-4.74% (inactive),–
Cc1cccc([N+](=O)[O-])c1C,-6.2% (inactive),–
CCCCCCCCO,-11.4% (inactive),–
CC(C)=CCCC(C)CCO (centres undefined),-7.85% (inactive),–
O=[N+]([O-])c1cccc(Cl)c1Cl,-7.2% (inactive),–
CCO[Si](CCCN)(OCC)OCC,-8.06% (inactive),–
Clc1cc(Cl)c(Cl)cc1Cl,-0.608% (inactive),–
CCO,-3.48% (inactive),–
C=CC(=O)OCCOCCOCCOCCOC(=O)C=C,–,7.94 µM (active) and 12.6 µM (active)
Clc1cc(Cl)c(Cl)c(Cl)c1Cl,7.84% (inactive),–
CCCCC(CC)CN (centres undefined),-1.35% (inactive),–
O=NO,–,inactive
c1ccc2c(c1)[nH]c1ccccc12,-8.03% (inactive),–
OCCNCCO,0.54% (inactive),–
Nc1ccc(Cl)cc1Cl,-9.34% (inactive),–
CCC(C)c1ccccc1O (centres undefined),–,inactive
CC1=CC(C)(C)Nc2ccccc21,–,inactive
CN(C)C=O,–,inactive
Cc1ccc(N)c([N+](=O)[O-])c1,-1.96% (inactive),–
CCCCOCCO,–,inactive
CC(=O)OC/C=C(\C)CCC=C(C)C,-10.5% (inactive),–

# Assay: Cell Viability - Renal Proximal Tubule (AID 545);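 further: cells exposed to compound for 40 hours; 0% = DMSO only and -100% = 100 µM tamoxifen; nearly all actives have a fitted effect of over 40% in size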
# Conditions: renal proximal tubule cells viability, primary cells of rat origin; at 91.7 µM (top of the series)
# Summary of the method: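 Rat kidney proximal tubule cells, freshly isolated; 1000 cells/well, 5 hr settle, compound 40 hr 37 °C. CellTiter-Glo 20 min RT, luminescence read. AC50 by standard Hill fit.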
row,Structure (SMILES),"activity change, negative = cytotoxicity"
1,CCCN(CCC)C(=O)SCC,6.23% (inactive)
2,COc1ccc2nc(N)sc2c1,-14.7% (inactive)
3,ClCCCl,-0.883% (inactive)
4,CCC(O)OC(O)CC (centres undefined),-7.55% (inactive) and -1.85% (inactive)
5,C=Cc1ccccc1Cl,-4.37% (inactive)
6,c1ccc2c(c1)c1cccc3ccc4cccc2c4c31,-12.3% (inactive)
7,Cc1cccc([N+](=O)[O-])c1C,0.624% (inactive)
8,CCCCCCCCO,-1.75% (inactive)
9,CC(C)=CCCC(C)CCO (centres undefined),-2.53% (inactive)
10,O=[N+]([O-])c1cccc(Cl)c1Cl,-2.04% (inactive)
11,CCO[Si](CCCN)(OCC)OCC,-12% (inactive)
12,Clc1cc(Cl)c(Cl)cc1Cl,-8.1% (inactive)
13,CCO,-3.41% (inactive)
14,C=CC(=O)OCCOCCOCCOCCOC(=O)C=C,-95.5% (active) and -108% (active)
15,Clc1cc(Cl)c(Cl)c(Cl)c1Cl,-5.98% (inactive)
16,CCCCC(CC)CN (centres undefined),-8.31% (inactive) and 1.31% (inactive)
17,O=NO,-3.27% (inactive) and -5.21% (inactive)
18,c1ccc2c(c1)[nH]c1ccccc12,-10.3% (inactive)
19,OCCNCCO,-1.22% (inactive)
20,Nc1ccc(Cl)cc1Cl,-0.932% (inactive)
21,CCC(C)c1ccccc1O (centres undefined),2.94% (inactive) and 2.27% (inactive)
22,CC1=CC(C)(C)Nc2ccccc21,-6.6% (inactive) and -0.974% (inactive)
23,CN(C)C=O,-1.87% (inactive) and 6.39% (inactive)
24,Cc1ccc(N)c([N+](=O)[O-])c1,4.17% (inactive)
25,CCCCOCCO,5.22% (inactive) and -6.35% (inactive)
26,CC(=O)OC/C=C(\C)CCC=C(C)C,3.05% (inactive)
